From PubChem BioAssay
The list is not random: actives were taken first. Their share in the collection is about 2.4%.
Pol kappa inh – inhibitors of human DNA polymerase kappa. Q9UBT6. purified Pol kappa, fluorescent DNA synthesis assay, 10 min. Potency, µM (doses to about 107 µM), for inactives: top-dose activity, negative = inhibition, hits mostly inhibitors. 0.53% of 400,000 active. AID 588579; further: on the % scale 0 is the no-effect control and ±100 the full control effect
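First, compounds were pin-transferred onto 10 nM Pol kappa. After 15 min at room temperature, substrate was added to 50 nM final. Fluorescence was then measured kinetically at 0 and 10 min.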
TDP1 inh – blocks human tyrosyl-DNA phosphodiesterase 1. Q9NUW8. recombinant TDP1, AlphaScreen DNA substrate cleavage. Potency, µM (titrated, usually from 130 µM), for the others: at the highest dose activity change, negative = inhibition, hits mostly inhibitors. 0.28% of 350,000 active; further: on the % scale 0 is the no-effect control and ±100 the full control effect; nearly all actives have a fitted effect of over 40% in size
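Recombinant human Tdp1 (E. coli-expressed, 1 nM final) preincubated with compounds 15 min at room temperature, then 5'-biotin/3'-phosphotyrosine-FITC DNA substrate (15 nM final) added for 5 min. AlphaScreen beads (10 ug/ml final) added 10 min; cleavage lowers signal.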
Pol beta inh – DNA polymerase beta (human) inhibition | Pol beta primer extension/strand displacement, fluorescence kinetic | P06746 | 1.3% of 340,000 active | Potency, µM (top dose mostly 114 µM), for the others: at the highest dose activity change, negative = inhibition, usual class: inhibitors | AID 485314; further: on the % scale 0 is the no-effect control and ±100 the full control effect
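Curves were derived by four-parameter Hill fits of normalized qHTS data. The kinetic fluorescent primer-extension read was taken at 0 and 10 min after 50 nM substrate, following a 15 min room-temperature preincubation of 10 nM enzyme with compounds.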
POLH inh – inhibitors of human DNA polymerase eta; recombinant Pol eta, fluorescent DNA replication assay; Potency, µM (series often up to 114 µM), for the others: at the highest dose activity change, negative = inhibition, most hits filed as inhibitors; 1.2% of 390,000 active; Q9Y253; AID 588591; further: on the % scale 0 is the no-effect control and ±100 the full control effect
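Fluorescent replication assay: 50 nM final substrate added after a 15 min room-temperature compound preincubation with 10 nM enzyme. Signal taken at 0 min and again at 10 min.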
Pol iota inh – DNA polymerase iota (human) inhibition. Pol iota fluorescent replication assay, 10 min. 1% of 390,000 active. Potency, µM (series often up to 115 µM), without a hit: top-dose activity, negative = inhibition, hits mostly inhibitors. Q9UNA4
Target sequence (Q9UNA4 whole entry, looked up): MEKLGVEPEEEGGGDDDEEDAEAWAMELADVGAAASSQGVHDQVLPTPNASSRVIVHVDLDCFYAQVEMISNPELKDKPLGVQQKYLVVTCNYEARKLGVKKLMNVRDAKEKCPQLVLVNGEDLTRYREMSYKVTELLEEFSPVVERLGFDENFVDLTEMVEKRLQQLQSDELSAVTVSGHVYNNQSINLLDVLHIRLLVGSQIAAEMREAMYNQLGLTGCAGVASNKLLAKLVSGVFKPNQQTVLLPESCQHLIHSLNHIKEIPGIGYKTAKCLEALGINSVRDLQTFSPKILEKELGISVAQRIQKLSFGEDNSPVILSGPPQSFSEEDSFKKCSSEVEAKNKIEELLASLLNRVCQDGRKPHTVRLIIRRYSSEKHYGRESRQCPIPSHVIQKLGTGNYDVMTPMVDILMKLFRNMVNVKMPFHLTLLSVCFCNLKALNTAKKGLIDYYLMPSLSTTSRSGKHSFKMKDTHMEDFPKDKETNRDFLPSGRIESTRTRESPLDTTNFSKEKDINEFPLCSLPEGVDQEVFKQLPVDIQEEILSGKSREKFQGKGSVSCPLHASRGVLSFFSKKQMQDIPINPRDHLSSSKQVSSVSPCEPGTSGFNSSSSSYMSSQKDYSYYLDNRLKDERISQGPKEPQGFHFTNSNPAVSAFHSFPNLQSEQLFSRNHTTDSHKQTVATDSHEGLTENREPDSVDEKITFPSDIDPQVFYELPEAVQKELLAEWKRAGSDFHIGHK
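Fluorescent replication assay read twice, at 0 min and 10 min after adding 50 nM (final) substrate. Enzyme (10 nM) and compounds were first incubated 15 min at room temperature; enzyme-free buffer wells were negative controls.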
* hit, by the source's call; ? = inconclusive; . = no result shown; [ ] = dose if it differs, or a comment. The call rests on the fitted dose curve; in most records, active means well fitted curve in the direction sought with a large enough effect; inconclusive means small, poorly fitted or top-dose-only effect, or another doubt; inactive means no such curve, though single readings can be large; an effect the other way counts as inactive or inconclusive. Potency means the concentration at half of the fitted maximal effect.

SMILES | Pol kappa inh | TDP1 inh | Pol beta inh | POLH inh | Pol iota inh
Cc1cc(NC(=O)CSc2nc3ccccc3s2)no1 | -13.3% | 3.0% | 21.6% | -13.4% | 0.9%
CCN1/C(=C/c2ccc3cc(C)ccc3[n+]2CC)Sc2cc(C)ccc21 | -18.1% | 1.6% | ? | ? | ?
COc1ccc(OC)c(S(=O)(=O)CC(=O)c2cc3ccc(OC)cc3oc2=O)c1 | 4.2% | 4.8% | ? | -7.1% | 19.8%
COc1cc(/C=C/C(=O)OCC(=O)N2CCN(S(=O)(=O)c3ccc(C)cc3C)CC2)ccc1O | ? | . | 35.5µM* | 20µM* | ?
Cc1ccc(NC(=O)CN2C(=O)c3cccnc3Oc3ccc(Cl)cc32)cc1 | -21.4% | 2.5% | 10.3% | -6.9% | 30.3%
CN1CCc2c(sc3nc(SCC(=O)NCc4ccco4)n(-c4ccccc4)c(=O)c23)C1 | 0.3% | -2.4% | -1.3% | -31.1% | -17.1%
COc1ccc(N2CCN(S(=O)(=O)c3ccc(-n4cnnn4)c(C)c3)CC2)cc1 | ? | ? | 28.2µM* | 31.6µM* | ?
CCC(c1nnnn1C1CCCC1)N1CCN(c2ccccc2F)CC1 (centres undefined) | 3.3% | 0.0% | -26.8% | -9.2% | 5.8%
COC(=O)c1c(C)sc(-c2c(-c3ccc4c(c3)OCCO4)[nH]c3[nH]c(=O)[nH]c(=O)c23)c1O | ? | 4.7% | 39.8µM* | . | ?
Cc1cc(C)cc(-n2ccn(CC(=O)c3ccc(F)cc3)c(=O)c2=O)c1 | 2.5% | 1.3% | 3.6% | -9.4% | 38.8%
COc1cc(/C=C/[N+](=O)[O-])ccc1OCc1cccc(C(=O)O)c1 | 25.1µM* | . | 31.6µM* | 31.6µM* | ?
N#C/C(=C/c1ccc(OCc2ccc(C(=O)O)cc2)cc1)C(=O)Nc1ccccc1 | 4.0% | . | 1.7% | ? | 10.5%
CCOc1ccc(NS(=O)(=O)c2ccc3[nH]cc(C(=O)N(CC)CC)c(=O)c3c2)cc1 | -2.4% | -11.6% | 7.1% | 20µM* | ?
Nc1c(N(CCC2=CCCCC2)C(=O)Cc2ccccc2F)c(=O)[nH]c(=O)n1Cc1ccccc1 | -4.7% | 0.7%[56.1 µM] | . | -8.3% | 14.3%
O=C1c2ccccc2C(=O)c2c1cccc2N1CCCC1 | -19.9% | 1.8% | -0.3% | -19.9% | ?
Nc1ccc(/C=C/c2ccnc3ccccc23)c(N)c1 | 9.4% | . | . | . | 46.0%
O=C(CSc1nc2ccsc2c(=O)n1Cc1ccccc1)NCc1ccco1 | -1.9% | 5.3% | 5.7% | -11.0% | 42.4%
O=C(N/N=C/c1ccncc1)c1cc2ccccc2o1 | -0.8% | 5.5% | 15.1% | -1.8% | 101.1%
COc1ccc(-n2nnnc2SCC(=O)NC2CC2)cc1 | 4.1% | -0.3%[56.1 µM] | . | 89.1µM* | 4.4%
Cc1ccc(CC(=O)CCc2ccccc2)cc1 | 1.8% | 79.4µM* | . | -21.9% | 25.3%
CCOC(=O)c1c(-c2ccco2)csc1NC(=O)CSc1nnc(N)s1 | ? | 0.0% | 28.2µM* | ? | 35.5µM*
